Measured values taken from PubChem BioAssay.

How the values were obtained:
[1] = tested on: Human papillomavirus type 1a protein E7 (residues 44-93); assay: HPV1a E7 fragment binders on microarrays, primary screen, biochemical, small-molecule microarray, residues 44-93, 635 nm fluorescence (AID 1108); settings: small-molecule microarray binding, fluorescence 635 nm; higher = more signal;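 further: E7 fragment applied at 1 µg/mL in TBST for 1 h at 4 C; score combines spot fluorescence with its signal to noise ratio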
[2] = modulators of HCV replicon luciferase signal, primary screen, HCV replication inhibitor project, Huh7 cells, luciferase reporter (AID 1109); settings: 48 h, higher = more signal;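 further: huh7 hepatoma cells harbouring a luciferase neomycin HCV replicon reporter; luciferase luminescence as measure of HCV replicon replication; test concentration not given here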
[3] = target: Left-right determination factor 2 (Homo sapiens) (UniProt O00292); assay: LEFTY2 binders on small-molecule microarrays, primary screen, biochemical, small-molecule microarray, 635 nm fluorescence scan (AID 1110); settings: LEFTY2 binding, higher = more signal
[4] = target: Calmodulin-1 (Homo sapiens) (UniProt P0DP23); assay: CALM1 binders on microarrays, EGTA buffer, profiling panel, biochemical, small-molecule microarray, Cy5-labelled CALM1 (AID 1111); settings: Cy5-CALM1 binding fluorescence, higher = more signal;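 further: labelled calmodulin applied in Tris saline Tween buffer holding calcium plus EGTA and DTT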
[5] = target: Calmodulin-1 (Homo sapiens) (UniProt P0DP23); assay: calcium-bound CALM1 binders on microarrays, profiling panel, artefact control for SMM control-protein annotation, biochemical, small-molecule microarray, Cy5-labelled CALM1, plus calcium (AID 1112); settings: Cy5-CALM1 binding fluorescence, higher = more signal;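 further: score merges spot fluorescence with signal to noise from triplicate slides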
[6] = small-molecule microarray binders of probe aWnt5a, primary screen, biochemical, biotinylated probe, 635/667 nm fluorescence (AID 1113); settings: higher = more signal;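 further: score merges 667 nm fluorescence intensity with signal-to-noise per printed feature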
[7] = small-molecule microarray binders of probe aShh, primary screen, biochemical, biotinylated probe, 635/667 nm fluorescence (AID 1114); settings: higher = more signal;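 further: probe is biotin-labelled aShh protein from a stem cell growth factor screen; measures binding of labelled protein to compounds printed on the slide; score merges feature fluorescence at 667 nm with signal-to-noise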
[8] = small-molecule microarray binders of probe aNog, primary screen, biochemical, biotinylated probe, 635/667 nm fluorescence (AID 1115); settings: higher = more signal;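 further: probe is biotinylated aNog protein used at 0.15 µg/mL for 1 h at 4 C; z-score combines 667 nm fluorescence of each spot with its signal to noise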
[9] = target: Torsin-1A-interacting protein 1 (Homo sapiens) (UniProt Q5JTV8); assay: LAP1 binders from COS7 cell lysate, primary screen, small-molecule microarray, 635/667 nm fluorescence (AID 1116); settings: COS7-hLAP1 lysate binding, 635 nm fluorescence, higher = more signal
[10] = target: Alpha-bungarotoxin (Bungarus multicinctus) (UniProt P60615); assay: alpha-bungarotoxin binders on microarray, profiling panel, artefact control for SMM control protein annotation, biochemical, small-molecule microarray, Alexa647 label, 635/667 nm fluorescence (AID 1117); settings: alpha-BTX-A647 binding fluorescence, higher = more signal
Chain of Alpha-bungarotoxin (Bungarus multicinctus) (P60615 whole entry, looked up): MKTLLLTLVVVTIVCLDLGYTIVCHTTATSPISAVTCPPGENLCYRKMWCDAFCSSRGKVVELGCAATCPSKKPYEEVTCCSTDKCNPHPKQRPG

Chain of Torsin-1A-interacting protein 1 (Homo sapiens) (Q5JTV8 whole entry, looked up): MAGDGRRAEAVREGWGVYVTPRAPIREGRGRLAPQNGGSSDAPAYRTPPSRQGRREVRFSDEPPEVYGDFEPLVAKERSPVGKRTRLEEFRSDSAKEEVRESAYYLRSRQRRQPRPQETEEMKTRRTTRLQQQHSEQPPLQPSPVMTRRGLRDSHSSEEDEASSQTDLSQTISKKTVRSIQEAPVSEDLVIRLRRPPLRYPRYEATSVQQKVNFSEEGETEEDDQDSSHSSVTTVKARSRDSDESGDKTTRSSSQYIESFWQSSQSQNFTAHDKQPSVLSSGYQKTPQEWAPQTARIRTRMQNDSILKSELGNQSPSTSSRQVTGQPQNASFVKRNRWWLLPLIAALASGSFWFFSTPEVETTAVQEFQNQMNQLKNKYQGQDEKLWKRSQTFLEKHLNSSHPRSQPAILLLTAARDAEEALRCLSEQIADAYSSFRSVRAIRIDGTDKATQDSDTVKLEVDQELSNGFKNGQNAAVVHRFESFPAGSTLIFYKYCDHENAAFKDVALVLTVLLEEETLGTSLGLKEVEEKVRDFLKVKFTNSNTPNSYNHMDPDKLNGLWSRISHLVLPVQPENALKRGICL
Chain of Left-right determination factor 2 (Homo sapiens) (O00292 whole entry, looked up): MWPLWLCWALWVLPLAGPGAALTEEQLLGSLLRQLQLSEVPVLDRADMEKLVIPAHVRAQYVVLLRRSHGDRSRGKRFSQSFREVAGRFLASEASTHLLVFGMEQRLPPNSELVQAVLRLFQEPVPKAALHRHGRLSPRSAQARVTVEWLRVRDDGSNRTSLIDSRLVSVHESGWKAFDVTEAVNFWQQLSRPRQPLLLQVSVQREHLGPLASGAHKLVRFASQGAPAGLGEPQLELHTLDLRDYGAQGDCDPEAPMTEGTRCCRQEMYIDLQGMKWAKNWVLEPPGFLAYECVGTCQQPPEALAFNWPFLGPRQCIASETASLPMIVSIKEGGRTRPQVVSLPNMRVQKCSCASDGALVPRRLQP

| SMILES | composite z-score [1] | z-score [2] | composite z-score [3] | composite z-score [4] | composite z-score [5] | composite z-score [6] | composite z-score [7] | composite z-score [8] | composite z-score [9] | composite z-score [10] |
| --- | --- | --- | --- | --- | --- | --- | --- | --- | --- | --- |
| C=CC1(C(=O)OC)CC=C(C(=O)OC)CC1 (stereo not given) | 1.1 | -0.928 | 1.24 | 0.887 | 0.234 | -0.141 | 1.1 | -0.0689 | 1.1 | 0.605 |
| CCCCC(CC)C(O)C1C=CC2C(=O)N(Cc3ccccc3)C(=O)C2N1n1cnnc1 (stereo not given) | 0.281 | 0.137 | -0.729 | -0.0327 | -0.658 | -0.124 | -0.153 | -0.127 | -0.0742 | 0.308 |
| CCC(CC)C(O)C1C=CC2C(=O)NC(=O)C2N1Nc1ccc(Cl)cc1Cl (stereo not given) | 0.672 | -0.759 | -0.46 | 1.93 | 1.15 | -0.12 | 0.234 | -0.452 | 0.247 | 1.05 |
| COC(=O)[C@@]1(Cc2ccc(OC)cc2)[C@H]2c3cc(C(=O)N(C)C)n(CCc4ccccn4)c3C[C@H]2CN1C(=O)c1ccccc1 | 0.263 | -0.845 | -0.288 | 0.993 | 0.93 | 0.675 | 1.31 | 0.854 | 1.01 | 0.248 |
| COC(=O)[C@@]1(Cc2ccc(F)cc2)[C@H]2c3cc(C(=O)N(C)C)n(Cc4ccccc4)c3C[C@H]2CN1C(=O)c1ccccc1 | 1.35 | 0.185 | -0.496 | 1.11 | 0.363 | -0.0977 | 1.17 | 1.59 | -0.3 | 2.56 |
| CC(=O)n1cc(C(O)C2C=CC3C(=O)N(c4ccccc4)C(=O)C3N2Nc2ccc([N+](=O)[O-])cc2)c2ccccc21 (stereo not given) | 0.275 | -0.0176 | -0.712 | 1.73 | 0.571 | -0.0459 | -0.0243 | 0.576 | 1.87 | 1.7 |
| O=C1C2C=CC(C(O)c3cc(C(F)(F)F)cc(C(F)(F)F)c3)N(n3cnnc3)C2C(=O)N1Cc1ccccc1 (stereo not given) | 1.11 | -0.418 | -0.63 | 0.538 | -0.374 | -0.0161 | 0.14 | 0.705 | -0.133 | -0.0735 |
| C=CCNC(=O)[C@@H]1[C@H]2C(=O)O[C@H](c3ccccc3)[C@H](c3ccccc3)N2[C@H](c2ccc(OCCO)cc2)[C@@]12C(=O)Nc1ccc(C#CCC(C(=O)OC)C(=O)OC)cc12 | 0.637 | -2.18 | 0.608 | 0.263 | -0.224 | 0.105 | 0.147 | 0.914 | 1.19 | 1.8 |
| CCCCCN1CC=CC23O[C@@H]4C=CCCOC(=O)C4[C@H]2C(=O)N(CCCCCO)[C@@H]3C1=O (stereo not given in full) | -0.168 | -0.605 | -0.368 | -0.339 | -0.578 | -0.096 | -0.243 | -0.178 | 0.884 | -0.99 |
| C=CCC(OC(C)=O)[C@@H]1[C@@H](N(Cc2ccc(-c3cccc(C(F)(F)F)c3)o2)C(=O)c2ccc(C)cc2)c2cc(OCCCO)ccc2N1C(=O)Cc1ccc2ccccc2c1 (stereo not given in full) | -0.312 | 0.237 | -0.628 | -0.424 | -0.352 | -0.0704 | -0.237 | -0.122 | -0.127 | 0.236 |
| O=C1N(Cc2ccccc2)c2ccccc2[C@@H]2OC(c3ccc(OCCCO)cc3)=N[C@]12CCS(=O)(=O)c1ccccc1 | 1.38 | -1.38 | 0.274 | 1.61 | 0.246 | 0.0279 | -0.0575 | -0.807 | 0.655 | 1.48 |
